Data reported in PubChem BioAssay (NCATS).
Results filed as inconclusive are left out. Calls of active or inactive are those of the source. Calls follow the shape of the dose curve; as a rule, active = well fitted inhibition curve with a large enough effect; inconclusive = small, poorly fitted or top-dose-only effect; inactive = flat fitted curve, though single readings scatter.

Tests used:
Experiment in all cases: qHTS profiling for inhibitors of Plasmodium falciparum proliferation (AID 504749); also: nearly all actives have a fitted effect of over 60% in size
Settings in all cases: P. falciparum in erythrocytes, SYBR Green DNA, 72 h; series mostly up to 28.7 µM
ATS95 = test system: ATS95
Outline: (§1)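 SYBR Green fluorescence (ex 485 nm, em 535 nm) reports parasite DNA after 72 h compound exposure of infected red cells at 0.3% parasitemia, 2.5% hematocrit; signal normalized to 0.29 uM artemisinin and vehicle wells.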

C2A = test system: C2A
Outline: as §1

CP217 = test system: CP217
Outline: as §1

CP238 = test system: CP238
Outline: as §1

CP250 = test system: CP250
Outline: as §1

CP252 = test system: CP252
Outline: as §1

CP256 = test system: CP256
Outline: as §1

CP265 = test system: CP265
Outline: as §1

CP268 = test system: CP268
Outline: as §1

CP269 = test system: CP269
Outline: as §1

CP286 = test system: CP286
Outline: as §1

CP305 = test system: CP305
Outline: as §1

CP329 = test system: CP329
Outline: as §1

CP335 = test system: CP335
Outline: as §1

DIV30 = test system: DIV30
Outline: as §1

ECU = test system: ECU
Outline: as §1

P93_24 = test system: P93_24
Outline: as §1

PAD = test system: PAD
Outline: as §1

PC26 = test system: PC26
Outline: as §1

SC27B = test system: SC27B
Outline: as §1

Measured: Potency

C[C@@H](C(=O)O)c1ccc(-c2ccccc2)c(F)c1
inactive: all assays above
